Results filed as inconclusive are left out. Active and inactive are the calls of the source. The calls were made as follows: active = hit-call score of the fitted dose curve at least 0.9, where 1 is the maximum; inconclusive = response in the unintended direction; inactive = score below 0.9.
Biological target: human Adenosine Transporter (Adot), SLC29A1 (gene 2030) (UniProt Q99808)
Assay: NVS_TR_hAdoT: NovaScreen (NVS) Transporter Assay for human Adenosine Transporter (Adot) (AID 2283368)
Method: NVS_TR_hAdoT is a biochemical, single-readout assay that uses extracted gene-proteins from U937 in a cell-free assay. Measurements were taken 1 hour after chemical dosing in a 96-well plate.NVS_TR_hAdoT is one of one assay component(s) measured or calculated from the NVS_TR_hAdoT assay. It is designed to make measurements of radioligand binding, a form of binding reporter, as detected with scintillation counting signals by Filter-based radiodetection technology.Data from the assay component NVS_TR_hAdoT was analyzed into 1 assay endpoint. This assay endpoint, NVS_TR_hAdoT, was analyzed in the positive analysis fitting direction relative to DMSO as the negative control and baseline of activity. Using a type of binding reporter, loss-of-signal activity can be used to understand changes in the binding as they relate to the gene SLC29A1. Furthermore, this assay endpoint can be referred to as a primary readout, because the performed assay has only produced 1 assay endpoint. To generalize the intended target to other relatable targets, this assay endpoint is annotated to the transporter intended target family, where the subfamily is nucleoside transporter.
Binding assays used specific radioligands (tritiated, iodinated) with non-radioactive competitive displacement ligands in agonist or antagonist protocols (as indicated) and various reference compounds and inhibitors to titrate specific binding to receptors and transporters. Most enzyme assays (CYPs, kinases, phosphatases, proteases, HDACs) used recombinant protein and specific substrates (fluorescence mostly, some colorimetric and radioactive) and inhibitors, followed by a biochemical separation of substrate and product. All assays for the biochemical HTS were initially run in duplicate at a single concentration (10 uM for CYP450 assays and 25 uM for all others). Assay-chemical combinations meeting a pre-defined threshold (e.g., 30% inhibition and other criteria defined below) were then run in singleton concentration-response format with maximum concentration of 20 uM for CYPs and 50 uM for all others. Each assay was run with positive and negative controls, and concurrent controls on every plate. The follow-up (secondary) screen tested active chemical-pairs in concentration series, as well as a few additional assays not tested in the primary screen, some selected negative inactives, and several cases re-run in the concentration series for confirmatory purposes.

Chain of human Adenosine Transporter (Adot), SLC29A1 (gene 2030) (Q99808 whole entry, looked up): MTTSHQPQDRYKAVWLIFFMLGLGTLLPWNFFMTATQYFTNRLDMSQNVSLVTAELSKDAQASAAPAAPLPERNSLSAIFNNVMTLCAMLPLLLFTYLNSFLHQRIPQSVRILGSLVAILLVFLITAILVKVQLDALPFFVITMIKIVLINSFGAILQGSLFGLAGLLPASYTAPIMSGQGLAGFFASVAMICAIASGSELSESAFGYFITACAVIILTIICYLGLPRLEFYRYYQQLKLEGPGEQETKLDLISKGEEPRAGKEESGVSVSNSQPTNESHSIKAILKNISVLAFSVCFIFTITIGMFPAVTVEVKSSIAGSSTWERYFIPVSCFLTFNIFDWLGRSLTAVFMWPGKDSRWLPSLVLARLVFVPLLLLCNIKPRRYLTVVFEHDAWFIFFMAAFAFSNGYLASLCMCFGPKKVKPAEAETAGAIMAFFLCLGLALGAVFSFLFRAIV

Row | Compound | AC50 | outcome
1 | O=C(OC[C@H]1O[C@@H](OC(=O)c2cc(O)c(O)c(OC(=O)c3cc(O)c(O)c(O)c3)c2)[C@H](OC(=O)c2cc(O)c(O)c(OC(=O)c3cc(O)c(O)c(O)c3)c2)[C@@H](OC(=O)c2cc(O)c(O)c(OC(=O)c3cc(O)c(O)c(O)c3)c2)[C@@H]1OC(=O)c1cc(O)c(O)c(OC(=O)c2cc(O)c(O)c(O)c2)c1)c1cc(O)c(O)c(OC(=O)c2cc(O)c(O)c(O)c2)c1 | 3.15 µM (active) | –
2 | CCc1cc(SCc2sc(-c3ccc(C(F)(F)F)cc3)nc2CN2CCN(c3ccc(OC)cc3)CC2)ccc1OCC(=O)O | 10.8 µM (active) | –
3 | Cc1ccc(N)cc1O | – | inactive
4 | COc1ccc(-n2nc(C(F)F)cc2-c2ccc(S(C)=O)cc2)cc1 (stereo unspecified) | 33.2 µM (active) | –
5 | O=C(O)c1cccc(Oc2ccccc2)c1 | – | inactive
6 | CCCCC(CC)COC(=O)CCCCCCCCC(=O)OCC(CC)CCCC (stereo unspecified) | 39.9 µM (active) | –
7 | Fc1ccccc1[C@@H](F)COC1CCC(Nc2ncnc3[nH]ncc23)CC1 (stereo partly specified) | 5.08 µM (active) | –
8 | CCC(C)(C)C(=O)O[C@H]1C[C@@H](C)C=C2C=C[C@H](C)[C@H](CC[C@@H]3C[C@@H](O)CC(=O)O3)[C@H]21 | 25 µM (active) | –
9 | CCOc1cccc(-n2cc(C(=O)N3CCN(c4cc(C(=O)O)c5ccccc5c4)CC3)nc2-c2ccc(C)cc2)c1 | 14.8 µM (active) | –
10 | CCCCCCc1ccc(O)cc1O | – | inactive
11 | Cn1c(=O)cc(Oc2ccc(F)cc2F)c2cnc(NCC(C)(C)O)nc21 | 25 µM (active) | –

Reference: PubChem BioAssay (EPA / NIEHS)
